This is a sample that favours compounds with a hit; in the whole collection about 1.1% have one here.
RXFP1 antag: qHTS Assay for Antagonists of the Relaxin Receptor RXFP1; Relaxin receptor 1 (Homo sapiens), Q9HBX9; HEK293-RXFP1, relaxin-stimulated cAMP HTRF, 30 min; stronger effect = lower value; activity change, negative = inhibition, % at 57.5 µM; hit rate 0.59% among 350,000;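 active = activity change of -60% or lower, but not beyond a set lower limit; inconclusive = change between -60% and -40%, or beyond the set limit; inactive = change above -40%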; note: % is set by controls: 0 for no effect and ±100 for the full control effect
Target sequence (Q9HBX9 whole entry, looked up): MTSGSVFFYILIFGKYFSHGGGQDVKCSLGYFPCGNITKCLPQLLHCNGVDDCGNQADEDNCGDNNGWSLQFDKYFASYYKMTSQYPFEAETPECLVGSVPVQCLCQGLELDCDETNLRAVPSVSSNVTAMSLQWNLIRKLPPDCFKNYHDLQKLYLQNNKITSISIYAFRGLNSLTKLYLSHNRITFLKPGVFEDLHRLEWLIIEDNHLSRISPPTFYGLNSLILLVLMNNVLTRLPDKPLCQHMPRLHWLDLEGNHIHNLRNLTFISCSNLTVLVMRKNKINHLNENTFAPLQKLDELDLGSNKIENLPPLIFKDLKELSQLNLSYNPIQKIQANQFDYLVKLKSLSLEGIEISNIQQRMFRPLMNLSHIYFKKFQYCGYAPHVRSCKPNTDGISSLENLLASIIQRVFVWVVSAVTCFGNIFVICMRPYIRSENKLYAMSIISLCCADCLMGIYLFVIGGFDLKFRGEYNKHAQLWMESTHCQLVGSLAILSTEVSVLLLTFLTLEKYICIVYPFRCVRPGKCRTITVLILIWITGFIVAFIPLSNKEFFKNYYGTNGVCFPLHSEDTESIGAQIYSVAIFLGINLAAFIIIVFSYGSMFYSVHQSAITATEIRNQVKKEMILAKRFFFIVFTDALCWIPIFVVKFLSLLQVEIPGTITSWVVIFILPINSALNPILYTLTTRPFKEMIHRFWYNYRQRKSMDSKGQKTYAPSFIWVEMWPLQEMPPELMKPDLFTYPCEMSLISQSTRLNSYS
ASM inhibitor: Inhibitors of Secretory Acid Sphingomyelinase (S-ASM): qHTS | Sphingomyelin phosphodiesterase (Homo sapiens), P17405 | placental ASM, HMU-PC fluorogenic substrate, 60 min | Potency, µM (doses to about 57.5 µM), without a hit: at the top dose activity change, negative = inhibition, actives largely listed as inhibitors | hit rate 0.006% among 340,000 | AID 504937, 2011; note: potency is the fitted concentration of half-maximal effect
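Fluorescence read-out (Ex 386 nm, Em 447 nm) after stopping the reaction at pH 10. Enzyme: ASM from human placenta; substrate HMU-PC0, 9 uM final; 60 min, 37 °C. Compound preincubation 10 min, ambient temperature.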
Integrin act MD: qHTS for Activators of Integrin-Mediated Alleviation for Muscular Dystrophy; alpha7betagal myoblasts, beta-gal FDG fluorescence, 48 h; Potency, µM (series often up to 38.3 µM), without a hit: top-dose activation, actives largely listed as activators; hit rate 0.064% among 350,000; AID 624291, 2012;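 note: potency is the fitted concentration of half-maximal effect; 100% = response of the positive control SU9516; nearly all actives have a fitted effect of over 60% in size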
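Alpha7betagal+/- myoblasts (passage 13) were plated 16-24 hr, then exposed to compounds (1:260 dilution of DMSO stock) for 48 hours at 37C. After MPER lysis, β-galactosidase reporter activity was read as FDG fluorescence (ex 480/em 540) after 30 minutes.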
gsp agonist: qHTS for Agonist of gsp, the Etiologic Mutation Responsible for Fibrous Dysplasia/McCune-Albright Syndrome: qHTS | gsp mutant cells, cAMP HTRF, 30 min | Potency, µM (doses to about 76.9 µM), without a hit: top-dose activation (cAMP increase), hits mostly activators | hit rate 0.13% among 340,000; active = well fitted activation curve with a large enough effect; inconclusive = small, poorly fitted or top-dose-only effect, or another doubt; inactive = no such curve, though single readings can be large or run the other way; cell line not stated here;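 note: phosphodiesterase inhibitor Ro 20-1724 added with compounds to block cAMP breakdown; potency is the fitted concentration of half-maximal effect; nearly all actives have a fitted effect of over 60% in size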
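Cells stably selected in G418 were plated at 2000/well, grown 16-24 hr, then given compounds in DMSO with the PDE inhibitor […] (300 uM solution added) for 30 min at 37C; cAMP was read by HTRF.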
gsp antagonist: qHTS for Antagonists of gsp, the Etiologic Mutation Responsible for Fibrous Dysplasia/McCune-Albright Syndrome: qHTS; gsp-mutant cells, cAMP HTRF, 30 min; Potency, µM (highest dose often 76.9 µM), without a hit: at the top dose activity change, negative = inhibition, most hits filed as inhibitors; hit rate 0.4% among 340,000; calls by dose curve; cell line not stated here;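 note: intracellular cAMP measured with PDE inhibitor Ro 20-1724 present during compound exposure; potency is the fitted concentration of half-maximal effect; % is set by controls: 0 for no effect and ±100 for the full control effect; nearly all actives have a fitted effect of over 65% in size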
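HTRF cAMP read-out (cAMP-d2 plus anti-cAMP antibody-K in lysis buffer, 30 min RT). Before lysis, cells are exposed to compounds with […] for 30 min at 37C in DPBS containing Ca/Mg, BSA and Tween 20.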
RXFP1 agonist: qHTS Assay for Agonists of the Relaxin Receptor RXFP1; HEK293T-RXFP1 cAMP TR-FRET, 30 min; response scale: percent of porcine relaxin response, buffer zero; Potency, µM (highest dose often 57.5 µM), inactives show top-dose activation, hits mostly activators; hit rate 0.3% among 370,000; note: potency is the fitted concentration of half-maximal effect; % is set by controls: 0 for no effect and ±100 for the full control effect; nearly all actives have a fitted effect of over 60% in size
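HEK293T cells stably expressing RXFP1 were pretreated with the PDE4 inhibitor Ro 20174, exposed to compounds for 30 min at 37C, lysed, and cAMP was read by TR-FRET. Data normalized to buffer (basal) and 29 nM porcine relaxin (100%).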
Active calls of the source: *; i = inactive; ? = inconclusive; nt = no result given; + = active, no number; [ ] = dose if it differs, or a comment. Unless noted, calls come from the whole dose curve; as a rule, active = well fitted curve in the direction sought with a large enough effect; inconclusive = small, poorly fitted or top-dose-only effect, or another doubt; inactive = no such curve, though single readings can be large; an effect the other way counts as inactive or inconclusive.

SMILES	RXFP1 antag	ASM inhibitor	Integrin act MD	gsp agonist	gsp antagonist	RXFP1 agonist
COc1ccc(/C=C2/SC(=S)NC2=O)cc1OCc1ccccc1	-32	-7%	-9%	-5%[15.4 µM]	?	2%
CCOc1ccc(-n2c(C)cc(/C=C3/C(=N)N4C(=NC3=O)SN=C4S(C)(=O)=O)c2C)cc1	-6	50%	8%	-16%	32µM*	0%
CC(=O)c1c(C)[nH]c(C(=O)OCc2csc(CC(=O)Nc3ccccc3C)n2)c1C	-10	-3%	?	?	25µM*	nt
O=C(CN1C(=O)/C(=C/c2ccc(C(F)(F)F)cc2)Sc2ccccc21)NCCCN1CCOCC1	-109*	-6%	-59%	-16%	-2%	0%
CCN(CC)CCOc1ccc(C(O)(Cc2ccc(Cl)cc2)c2ccc(C)cc2)cc1 (centres undefined)	-91*	nt	nt	nt	nt	nt
O=[N+]([O-])c1ccc(-c2nc(Nc3cccc(O)c3)c3ccccc3n2)cc1	-10	?	-38%	?	28µM*	10%
CSc1ccccc1C(=O)C1CCCN(C(=O)CCN2CCCO2)C1 (centres undefined)	-12	0%	15%	0%	-3%	1%
C/C(=N\NC(=O)c1ccc(-c2ccccc2)cc1)C1C(=O)c2ccccc2C1=O	-7	-22%	-20%	3%	28µM*	0%
Cc1ccc(C2=C(CC(=O)O)C(=O)CC2)cc1	-11	3%	4.5µM*	5%	?	-1%
CC(C)OC(=O)c1cc(C(=O)OC(C)C)cc([N+](=O)[O-])c1	-71*	nt	nt	nt	nt	nt
COc1ccc(N2CCN(CCC3Oc4cc([N+](=O)[O-])ccc4NC3=O)CC2)cc1 (centres undefined)	-25	?	8.9µM*	-17%	-29%	-1%
Cc1cccc(C(=O)Nc2nc3c(s2)CCCC3)c1	-87*	nt	nt	nt	nt	2%
Cc1ccc(-n2nc3c(=O)n(CC(=O)NC4CCCCCC4)nc(C)c3c2C)cc1	-7	2%	-6%	17%	2%	6%
CN(C)S(=O)(=O)N1CCC(Oc2cccc(C(=O)NCCC3=CCCCC3)c2)CC1	-15	-2%	-40%	-38%	35µM*	-3%
O=C(CN1C(=O)c2ccccc2C1=O)Nc1ccc(S(=O)(=O)N2CCOCC2)cc1	-82*	2%	-8%	-8%	-1%	2%
CC(NC(=O)c1cccc(S(=O)(=O)N2CCN(Cc3ccccc3)CC2)c1)c1ccccc1Cl (centres undefined)	-12	-2%	-21%	-72%	+	nt
c1ccc2c(c1)[nH]c1c(N3CCC4(CC3)OCCO4)ncnc12	-36	5%	-55%	-26%	32µM*	1%
CCOc1ccc(C(=O)c2oc3ccccc3c2NC(=O)Cc2coc3ccc(CC)cc23)cc1	-13	nt	nt	nt	nt	3%
CC(=O)c1ccc(NC(=O)CSc2nnc(-c3ccco3)c(-c3ccco3)n2)cc1	-71*	-28%	-12%	20%	-13%	-3%
COc1ccc(N2CCN(c3ncnc4scc(-c5ccc(F)cc5)c34)CC2)cc1	-7	nt	-35%	-3%[15.4 µM]	-19%	1%
Cc1ccc2ccc(Cl)cc2n1	10	nt	nt	nt	nt	nt
CC1CCN(C(=O)CN2CC(C)Sc3ccccc32)CC1 (centres undefined)	-13	nt	nt	nt	nt	0%
C=C(C)COc1ccc(-c2[nH]ncc2-c2ccccc2)c(O)c1	-30	-22%	-35%	12%	3%	0%
COc1ccc(N2C3=C(C(=O)CC(C)(C)C3)C(c3ccccc3OC)C3=C2CC(C)(C)CC3=O)cc1	-21	i	24%	?	28µM*	-1%
COc1ccc(-c2cn[nH]c2-c2ccc(OCC(=O)NN)cc2O)cc1OC	-14	2%	-4%	-2%[15.4 µM]	-14%	3%
SMILES	RXFP1 antag	ASM inhibitor	Integrin act MD	gsp agonist	gsp antagonist	RXFP1 agonist
CN(CC(=O)Nc1cccc2ccccc12)C(=O)/C=C/c1cccs1	16	-5%	4%	4%	-7%	0%
C[C@H](CN1CCCC1)C(=O)c1ccc(C(F)(F)F)cc1	8	nt	nt	nt	nt	nt
Cc1cc(Cl)ccc1OCC(=O)NNC(=O)C1CCN(c2ncnc3sc(C)c(C)c23)CC1	-20	-18%	-35%	17%	35µM*	0%
Nc1nc(N)c(S(=O)(=O)c2ccccc2)c(Nc2ccc(Br)cc2)n1	nt	nt	nt	nt	nt	-2%
CC1(C)CC(C(CC(=O)N2CCCC2)Cc2ccccc2)CCO1 (centres undefined)	1	3%	-23%	-22%	50µM*	1%
O=C(Nc1ccc2nc(SCC(=O)N3CCCC3)sc2c1)c1cccc(F)c1	-101*	nt	nt	nt	nt	6%
O=C(N/N=C/c1cnc(N2CCCCC2)s1)c1ccc(Cl)cc1	2	17%	-27%	-5%	-5%	0%
CCN(CC)C(=O)c1sc2[nH]c(=S)n(-c3ccccc3)c(=O)c2c1C	-67*	-4%	-3%	?	1%	11%
CCOC(=O)c1c(-c2ccc(OC)c(OC)c2)csc1NC(=O)C1CCCO1 (centres undefined)	-16	0%	-20%	-4%[15.4 µM]	25µM*	1%
Cn1c2ccccc2c2cc(/C=N/NC(=O)c3cc(O)ccc3O)ccc21	-112*	-14%	-8%	15%[15.4 µM]	-16%	3%
COc1ccc(CCNC(=O)c2ccc(N(C)S(=O)(=O)c3ccc(C)cc3)cc2)cc1OC	-2	0%	25%	6%	28µM*	1%
CCOC(=O)C1(Cc2ccccc2C(F)(F)F)CCN(Cc2ccon2)CC1	-7	-1%	-19%	8%[15.4 µM]	-3%	-1%
O=C(NCCCc1ccccc1)c1nn(-c2ccccc2F)nc1CO	-25	nt	nt	nt	nt	-4%
CC(=O)N1CCc2c(sc3nc(SCC(N)=O)n(-c4ccc(F)c(Cl)c4)c(=O)c23)C1	nt	nt	nt	nt	nt	-4%
COc1ccc(-c2nc(NC(=O)c3ccc(OCC(=O)N4CCOCC4)c(OC)c3)sc2C)cc1	-2	-29%	-23%	-16%	35µM*	-1%

Screening results as filed in PubChem.
